PME-1 inh: PME-1 inhibitors via competitive probe labeling, primary screen, biochemical, fluorescence polarization, FP-Rh probe, HTS. recombinant PME-1. 0.53% of 320,000 active. Protein phosphatase methylesterase 1 (Homo sapiens), Q9Y570. inhibition, % at 5.9 µM;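 active = inhibition above the campaign mean of all compounds plus 3 SD, cut at about 26% in these data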;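 note: competitive labeling of PME-1 active site by serine hydrolase directed probe; inhibitors block probe labeling so polarization falls and inhibition rises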
LYPLA1 inh: LYPLA1 inhibitors, primary screen, counter-screen for PME1 inhibitor project, biochemical, fluorescence polarization, FP-Rh probe ABPP. Acyl-protein thioesterase 1 (Homo sapiens), O75608. recombinant LYPLA1. inhibition, % at 5.9 µM. 0.16% of 320,000 active. AID 2174, 2009;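 active = inhibition above the mean of all tested compounds plus 3 SD, set per campaign, cut at about 14% in these data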;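 note: inhibitors block serine hydrolase probe labeling of LYPLA1 so polarization falls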
Target sequence (O75608 whole entry, looked up): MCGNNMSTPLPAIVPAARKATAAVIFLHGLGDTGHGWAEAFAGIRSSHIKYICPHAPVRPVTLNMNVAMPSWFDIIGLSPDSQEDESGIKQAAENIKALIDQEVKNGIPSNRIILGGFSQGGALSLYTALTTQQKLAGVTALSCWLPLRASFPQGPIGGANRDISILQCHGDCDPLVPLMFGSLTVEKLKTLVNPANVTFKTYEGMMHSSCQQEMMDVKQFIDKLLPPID
GSTO1 inh: inhibitors of recombinant GSTO1, primary screen, counter-screen for RBBP9 inhibitor project, biochemical, fluorescence polarization. Glutathione S-transferase omega-1 (Homo sapiens), P78417. activity-based probe fluorescence polarization. inhibition, % at 5.96 µM. 1.1% of 300,000 active. AID 1974, 2009;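 active = inhibition above the campaign mean inhibition plus 3 SD, cut at about 35% in these data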
Target sequence (P78417 whole entry, looked up): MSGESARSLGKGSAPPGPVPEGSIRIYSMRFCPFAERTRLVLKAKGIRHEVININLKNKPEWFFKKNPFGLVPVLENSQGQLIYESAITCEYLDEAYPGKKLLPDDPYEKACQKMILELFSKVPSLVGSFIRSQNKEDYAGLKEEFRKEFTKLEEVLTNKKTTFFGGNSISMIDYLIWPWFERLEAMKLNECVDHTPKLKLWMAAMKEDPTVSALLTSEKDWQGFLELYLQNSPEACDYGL
Fam108B counter: mouse Fam108B serine hydrolase inhibitors, primary screen, counter-screen for RBBP9 inhibitor project, biochemical, fluorescence polarization. inhibition, % at 9.51 µM. recombinant Fam108B, FP-Rh probe fluorescence polarization. 0.33% of 300,000 active;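 active = inhibition above the screen mean inhibition plus 3 SD, computed separately per campaign, cut at about 18% in these data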;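 note: inhibitors lower polarization as less probe binds the enzyme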
PAD4 inh: human PAD4 inhibitors, primary screen, biochemical, fluorescence polarization, 1536-well format; Protein-arginine deiminase type-4 (Homo sapiens), Q9UM07; AID 485272, 2010; inhibition, % at 6.36 µM; 0.41% of 330,000 active; recombinant PAD4, RCA probe fluorescence polarization;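 active = percent inhibition above a cutoff equal to the mean of all tested compounds plus 3 SD, cut at about 15% in these data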
LYPLA2 counter: LYPLA2 inhibitors, primary screen, counter-screen for PME1 inhibitor project, biochemical, fluorescence polarization, FP-Rh probe ABPP; recombinant LYPLA2; Acyl-protein thioesterase 2 (Homo sapiens), O95372; inhibition, % at 5.9 µM; 0.38% of 320,000 active;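 active = inhibition above the screen-wide mean plus 3 SD, limit set per campaign, cut at about 26% in these data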
GSTO1 inh conf: GSTO1 inhibitor hit confirmation, counter-screen for RBBP9 inhibitor project, biochemical, fluorescence polarization, triplicate; shares compounds with GSTO1 inh; recombinant GSTO1, probe fluorescence polarization; inhibition, % at 5.96 µM; 54% of 2,400 active;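 active = inhibition above the primary screen's cutoff, its mean inhibition plus 3 SD, cut at about 35% in these data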;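 note: loss of polarization as inhibitors block binding of rhodamine sulfonate ester activity probe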
LYPLA2 conf: LYPLA2 inhibitors, retest, confirmation, counter-screen for PME1 inhibitor project, biochemical, fluorescence polarization, FP-Rh probe ABPP; recombinant LYPLA2; 72% of 1,100 active; shares compounds with LYPLA2 counter; inhibition, % at 5.9 µM;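 active = mean inhibition across replicates above the hit cutoff set in the primary screen, cut at about 26% in these data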;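 note: blocked labeling of the enzyme by serine hydrolase FP-Rh probe lowers polarization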
PAD4 confirm: human PAD4 inhibitors, confirmation, biochemical, fluorescence polarization; shares compounds with PAD4 inh; recombinant PAD4, RCA probe fluorescence polarization; inhibition, % at 6.36 µM; 28% of 1,200 active; AID 488796, 2010;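 active = mean inhibition across replicates above the hit cutoff set by the earlier primary screen, cut at about 15% in these data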;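 note: inhibitors block active-site labeling by the probe so polarization falls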
Hits are given with their value. In the library only some 1.8% were active in any assay of this set; here they are far more common.

Results for COC(=O)c1ccccc1NC(=O)c1ccccc1SC ?
PME-1 inh: inactive; LYPLA1 inh: inactive; GSTO1 inh: 66; Fam108B counter: inactive; PAD4 inh: inactive; LYPLA2 counter: inactive; GSTO1 inh conf: inactive

Results for Oc1c(Br)cc(Br)cc1C=Nc1cccc2ncccc12 ?
PME-1 inh: inactive; LYPLA1 inh: inactive; GSTO1 inh: 73; Fam108B counter: inactive; PAD4 inh: 37; LYPLA2 counter: inactive; GSTO1 inh conf: inactive; PAD4 confirm: inactive

How did CCCC[n+]1ccn(C2=C([O-])c3ccccc3C(=O)/C2=N\S(=O)(=O)c2ccccc2)c1 do in these assays?
PME-1 inh: inactive; LYPLA1 inh: inactive; GSTO1 inh: 68; Fam108B counter: inactive; PAD4 inh: inactive; LYPLA2 counter: inactive; GSTO1 inh conf: 66

How did CCn1nc(C)cc1C(=O)N1CCCC(N2CCN(c3cccc(Cl)c3)CC2)C1 (configuration not stated) do in these assays?
PME-1 inh: inactive; LYPLA1 inh: inactive; GSTO1 inh: 47; Fam108B counter: inactive; PAD4 inh: inactive; LYPLA2 counter: 46; GSTO1 inh conf: inactive; LYPLA2 conf: 46

What do the screens show for `CC1(OC(=O)c2cccs2)C(=O)C=C2C=C3CCCN3C=C2C1=O` (configuration not stated)?
PME-1 inh: inactive; LYPLA1 inh: inactive; GSTO1 inh: 60; Fam108B counter: inactive; PAD4 inh: 15; LYPLA2 counter: inactive; GSTO1 inh conf: 62

Results for NS(=O)(=O)c1ccc2nc(NC(=O)Nc3ccc(F)cc3)sc2c1 ?
PME-1 inh: inactive; LYPLA1 inh: inactive; GSTO1 inh: inactive; Fam108B counter: inactive; PAD4 inh: inactive; LYPLA2 counter: inactive

Results for CCn1c(-c2ccccc2)c(C(=O)CCl)c2ccccc21 ?
PME-1 inh: inactive; LYPLA1 inh: inactive; GSTO1 inh: 60; Fam108B counter: inactive; PAD4 inh: 21; LYPLA2 counter: inactive; GSTO1 inh conf: 76; PAD4 confirm: 42

How did CN(C)c1ccc(N/C=C/C(=O)C(C)(C)C)cc1 do in these assays?
PME-1 inh: inactive; LYPLA1 inh: inactive; GSTO1 inh: 83; Fam108B counter: inactive; PAD4 inh: 18; LYPLA2 counter: inactive; GSTO1 inh conf: inactive; PAD4 confirm: inactive

How did COc1ccc(C(=O)C2CCCN(S(=O)(=O)C(C)C)C2)c(C)c1 (configuration not stated) do in these assays?
PME-1 inh: inactive; LYPLA1 inh: inactive; GSTO1 inh: inactive; Fam108B counter: inactive; PAD4 inh: inactive; LYPLA2 counter: inactive

What do the screens show for `CNC1=C(N(C(C)=O)c2ccc(Br)cc2)C(=O)c2ccccc2C1=O`?
PME-1 inh: inactive; LYPLA1 inh: inactive; GSTO1 inh: 73; Fam108B counter: inactive; PAD4 inh: 47; LYPLA2 counter: inactive; GSTO1 inh conf: 63; PAD4 confirm: 16

How did COc1ccc(NS(=O)(=O)c2cccc(C(=O)NNC(=O)NCCCl)c2)cc1 do in these assays?
PME-1 inh: inactive; LYPLA1 inh: inactive; GSTO1 inh: inactive; Fam108B counter: inactive; PAD4 inh: inactive; LYPLA2 counter: inactive

How did CN(C)c1ccc(N/C=C/C(=O)c2ccccc2)cc1 do in these assays?
PME-1 inh: inactive; LYPLA1 inh: inactive; GSTO1 inh: 62; Fam108B counter: inactive; PAD4 inh: 17; LYPLA2 counter: inactive; GSTO1 inh conf: inactive; PAD4 confirm: inactive

Results for CCOC(=O)c1c(C)oc2c1c(C=NC1CCS(=O)(=O)C1)c(O)c1ccccc12 (configuration not stated) ?
PME-1 inh: inactive; LYPLA1 inh: inactive; GSTO1 inh: inactive; Fam108B counter: inactive; PAD4 inh: inactive; LYPLA2 counter: inactive
